Source: PubChem BioAssay (NCI)
About 79,000 compounds went through this panel and 15% of them were active in at least one assay; those are over-represented in the sample as a whole. The source made the active and inactive calls. Rule as the data show it: active = growth inhibition above about 70%; inactive = the rest.

Assay: NCI Yeast Anticancer Drug Screen. Data for the cln2 rad14 strain (AID 165);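 also: 0% = growth equal to vehicle treated cultures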
Details: S. cerevisiae cln2 rad14 strain, at 50.0 µM, active compounds read high
Summary of the method: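 Yeast carrying cln2 and rad14 alterations (cell cycle control and DNA damage repair) were exposed to compounds. Growth inhibition was measured against vehicle-treated controls.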
In the case of `O=c1cc(NCc2cccc([N+](=O)[O-])c2)[nH]c(=O)[nH]1`, the growth inhibition is reported as -12.6% (inactive).
With `CN(C)N=Nc1ccc(C(=O)N/N=C/c2ccccc2[N+](=O)[O-])cc1` the growth inhibition was -18.2% (inactive).
With `COc1ccc(/C(C)=N/NC(N)=S)cc1OC` the growth inhibition was 16% (inactive).
With `CCCCCCCCCCCCCCCCCCCCCCCCCCCCCCCCCCCCSC(=N)N` the growth inhibition was -7.05% (inactive).
With `CCC1(C)C(=O)NC(=O)N1C(C)=O` (stereo not given) the growth inhibition was -44.2% (inactive).
With `CCSC1OC(C(COC(C)=O)OC(C)=O)C(OC(C)=O)C1NC(=O)OCc1ccccc1` (stereo not given) the growth inhibition was 7.2% (inactive).
For `COC(=O)C1(C)CCCC2(C)c3cc(OC)ccc3C(=O)C(Cl)C12` (stereo not given), the growth inhibition was -13.8% (inactive).
With `CCC1(CC)C(=O)N(C(=O)c2cc(OC)c(OC)c(OC)c2)N(C(=O)c2cc(OC)c(OC)c(OC)c2)C1=O` the growth inhibition was -11% (inactive).
For `C#CCOCC12C=CC(O1)C1C(=O)OCC12` (stereo not given), the growth inhibition was 18.9% (inactive).
With `N=C(N)c1ccncc1` the growth inhibition was -32% (inactive).
With `Cc1ccc(S(=O)(=O)N2CCC[C@@H]2C(=O)O[C@@H]2CCC3CC=CC32)cc1` (stereo not given in full) the growth inhibition was -1.8% (inactive).
For `O=C(CCBr)Nc1ccccc1`, the growth inhibition was -38.2% (inactive).
In the case of `O=C(/C=C\c1ccccc1)OCc1ccccc1CN1CCCCC1`, the growth inhibition is reported as 14.6% (inactive).
In the case of `C(=Nc1ccc(SSc2ccc(N=Cc3ccc4c(c3)OCO4)cc2)cc1)c1ccc2c(c1)OCO2`, the growth inhibition is reported as -8.55% (inactive).
In the case of `O=C(NCCN1CCCC1)NC1CCCCC1`, the growth inhibition is reported as -69.5% (inactive).
In the case of `N=c1nnc2ccc(Cl)cc2n1O`, the growth inhibition is reported as 9.65% (inactive).
For `Cc1cc(C)c(C#N)c(N)n1`, the growth inhibition was -17.9% (inactive).
With `CC(=O)CC(=O)NCC#N` the growth inhibition was 25.6% (inactive).
With `CS(=O)(=O)C(CCC(=O)c1cccs1)C(=O)c1ccccc1` (stereo not given) the growth inhibition was 1.85% (inactive).
With `O=C(Cn1ccc(=O)[nH]c1=O)Nc1ccc(C(=O)O)c(O)c1` the growth inhibition was -45.8% (inactive).
In the case of `O=C1c2ccccc2-c2nnc(-c3ccc(Cl)cc3)cc21`, the growth inhibition is reported as -16.9% (inactive).
For `C#CC[N+](C)(CC#C)CC#C`, the growth inhibition was 11.9% (inactive).
With `COC(=O)C1=CON2C3CC4CC(C3)CC(C4)C12C` (stereo not given) the growth inhibition was -14.2% (inactive).
In the case of `COc1ccc(C(=O)/C=C/c2ccc(OCCCCCCCCCCOc3ccc(/C=C/C(=O)c4ccc(OC)cc4)cc3)cc2)cc1`, the growth inhibition is reported as -15.2% (inactive).
In the case of `FC(F)(F)c1nc(Cl)c2cn[nH]c2n1`, the growth inhibition is reported as -16.9% (inactive).
For `CCCC1C(C#N)(C#N)C(C#N)=C(N)C1(C)C(C)=O` (stereo not given), the growth inhibition was 0.4% (inactive).
In the case of `CCn1cc2c(=O)n3ncn(-c4ccc(Br)cc4)c3nc2n1`, the growth inhibition is reported as -16.4% (inactive).
In the case of `COc1ccc2cc1Oc1ccc(cc1)CC1c3c(cc(OC)c4c3Oc3cc5c(cc3O4)CCNC5C2)CCN1C` (stereo not given), the growth inhibition is reported as -1.1% (inactive).
With `CCCCC/C(C)=C\CBr` the growth inhibition was -22.9% (inactive).
For `CCCCOC(=O)C12CCCCC1O2` (stereo not given), the growth inhibition was 2.55% (inactive).
In the case of `O=c1[nH]c(=O)n(C2CC(O)C(CO)O2)cc1/C=C/Br` (stereo not given), the growth inhibition is reported as -5.4% (inactive).
In the case of `O=C(Nc1ccc(S(=O)(=O)/N=c2\ncccn2C(=O)C(C(F)(F)F)C(F)(F)F)cc1)C(C(F)(F)F)C(F)(F)F`, the growth inhibition is reported as 22.2% (inactive).
With `c1ccc2c(-c3ccncc3)c3ccccc3cc2c1` the growth inhibition was 0.45% (inactive).
With `CCN(C(=O)CCl)c1ccccc1` the growth inhibition was -12.6% (inactive).
For `CN(C)NC(=O)CC#N`, the growth inhibition was -4.3% (inactive).
In the case of `COC(=O)C1C(O)C(C)C(OC(C)=O)C(C)/C=C\C=C(C)C(=O)Nc2c(C)c(OC(C)=O)c3c(c2O)C(=O)C(C)=C2OCOC(=C23)C(C)=CC(C)(O)C(O)C(C)C1O` (stereo not given), the growth inhibition is reported as 3.35% (inactive).
In the case of `O=C1C(C2CCCCC2)=C2OCC3COC2(O3)c2ccccc21` (stereo not given), the growth inhibition is reported as -10.1% (inactive).
For `O=C1Nc2ccccc2C1=Nc1cccc2ncccc12`, the growth inhibition was -4.5% (inactive).
In the case of `COc1ccc(Cl)[n+]([O-])n1`, the growth inhibition is reported as 0.8% (inactive).
In the case of `Cc1ccsc1S(N)(=O)=O`, the growth inhibition is reported as -12.2% (inactive).
